“And” between values parts separate entries of the source, which are not always exact repeats. Equal values may be shown once. The source made the active and inactive calls.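 Rule for the calls, unless noted: active = compound raises GLP1 secretion from the human gut endocrine cells, with no numeric limit stated; inactive = the rest.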
Experiments:
[1] = yeast 75Q aggregation reduction – 75Q-TubU reporter (AID 1593); settings: Yeast 75Q polyglutamine aggregation reporter
[2] = blockers of cytochrome c efflux from mitochondria – biochemical, purified mitochondria (AID 1603); settings: stronger effect = lower value;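 note: mouse liver mitochondria challenged with calcium chloride; signal normalized to the plate average as 100%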
[3] = polyglutamine aggregate formation blockers (AID 1604); settings: polyglutamine-induced protein aggregation inhibition assay; stronger effect = higher value; tested at 2.5 µM
[4] = Wnt pathway potentiators raising nuclear beta-catenin – imaging, WNT3A-conditioned medium, mouse C2C12, NPC library, primary screen (AID 1117326; in the data active = nuclear beta-catenin stimulation mostly above about 4.2%, no sharp cut-off; inactive = mostly below about 10%); settings: stronger effect = higher value
[5] = stimulators of insulin release from INS-1E, primary screen, cell-based, 5 mM glucose, NPC library (AID 1117329;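 active = compound raises insulin release from rat beta cells at 5 mM glucose, no numeric limit stated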); settings: rat INS-1E insulin secretion, at 10 µM, stronger effect = higher value
[6] = growth inhibition of GSK3B-pretreated HCT116 cells – cell-based, CellTiter-Glo, 0.2 to 20 µM (AID 1117336;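 active = compounds lowering colon cancer cell viability after pretreatment blocking the GSK3B kinase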); settings: HCT116 viability after GSK3B inhibitor, at 20 µM, stronger effect = higher value
[7] = inhibition of endothelial tube formation, primary screen, imaging, VEGF stimulated, CD31 staining, tube area, NPC library (AID 1117340;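 active = compound that reduces growth-factor-driven endothelial tube area in a mixed cell culture, no cutoff stated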); settings: VEGF-stimulated ADSC/ECFC co-culture, at 10 µM, stronger effect = higher value
[8] = GLP1 release stimulators, primary, NCI-H716, NPC library (AID 1117341); settings: NCI-H716 cells, at 10 µM, stronger effect = higher value
[9] = HCT116 colon cancer cell growth inhibition, primary screen, CellTiter-Glo luminescence, NPC library (AID 1117342;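 active = compounds that lower survival of HCT116 colon cancer cells in the luminescence readout, no numeric limit stated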); settings: at 20 µM (top of the series)
[10] = reduced SW480 viability measured with CellTiter-Glo, NPC library, primary (AID 1117343;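 active = compounds that lower viability of the colon cancer cells in the luminescence readout, with no numeric limit stated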); settings: CellTiter-Glo luminescence; at 20 µM (top of the series)
[11] = NPC library primary testing for decreased DLD-1 cell viability via CellTiter-Glo (AID 1117346;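 active = compounds that lower survival of DLD-1 colon cancer cells in the luminescence readout, no cutoff given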); settings: DLD-1 viability, CellTiter-Glo luminescence; at 20 µM (top of the series)
[12] = molecular target: 6-phosphogluconate dehydrogenase, decarboxylating (Homo sapiens) (UniProt P52209); assay: inhibition of human phosphogluconate dehydrogenase – biochemical, recombinant enzyme, NADPH absorbance, primary screen (AID 1159550;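 active = at least 20% inhibition of 6-phosphogluconate dehydrogenase activity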); settings: recombinant 6PGD, NADPH absorbance 341 nm; at 10 µM; stronger effect = higher value
[13] = EMT-state selective cytotoxicity in co-culture – imaging, PC-3E GFP, TEM4-18 mCherry, primary screen (AID 1345086;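 active = compounds killing one labelled cell type while sparing the other, by normalised counts and ratio limits, not self-fluorescent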;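 for all read-outs here: cells exposed to compound for 72 h before imaging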;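 for red/green cell ratio (normalised): normalised mesenchymal count divided by normalised epithelial count so high means epithelial killing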); settings: PC-3E GFP / TEM4-18 mCherry co-culture, imaging cell counts, at 1 µM; for red/green cell ratio (normalised): actives lie on both sides
[14] = tested on: Aerobactin synthetase IucA (Klebsiella pneumoniae hvKP1); assay: IucA enzyme inhibition, primary screen, biochemical, Spectrum library (AID 1346200; call rule not given here;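 note: 100% = wells without compound and 0% = wells lacking enzyme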); settings: malachite green pyrophosphate, A620, at 8 µM, stronger effect = lower value
[15] = viability loss with induced miR-34 in A549 – imaging, A549 dox-inducible miR-34, nuclei and caspase counts, primary screen (AID 1347080;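 active = compounds whose cell count with miR-34 switched on is under 0.7 times the count with it off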); settings: A549 miR-34 inducible, Hoechst nuclei count, 48 h
[16] = MELAS cybrid and Rieske KO viability enhancers – cell-based, MELAS cybrids, Rieske KO mouse fibroblasts, CellTiter-Glo, primary screen (AID 1508586;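 active = mean z-score across replicates of 1.96 or higher in either the MELAS or the Rieske mutant cell line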;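 note: z relative to plate mean and SD of compound and empty wells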); settings: low glucose
[17] = molecular target: NAD(+) hydrolase SARM1 (Homo sapiens) (UniProt Q6SZW1); assay: blocking NAD cleavage by SARM1 SAM-TIR – cell lysate, NAD-Glo luminescence (AID 1508614;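 active = compound whose remaining NAD level is above about 45 nM, limit read from the data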;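 note: higher remaining NAD means stronger inhibition of SARM1 NADase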); settings: SAM-TIR HEK293T lysate NADase, at 1 µM, stronger effect = higher value
[18] = molecular target: Mitogen-activated protein kinase 7 (Homo sapiens) (UniProt Q13164); assay: Gal4-ERK5 driven luciferase induction – cell-based, HTS, primary screen (AID 1508626;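 active = luciferase signal above three times the same-plate solvent-only control wells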;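 note: luciferase driven by Gal4-ERK5 fusion binding five Gal4 sites before minimal TATA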); settings: HeLa Gal4-ERK5 transactivation, 18 h, at 5 µM, stronger effect = higher value
[19] = galactose survival enhancers in mitochondrial complex I cybrids – cell-based, galactose medium, ATP luminescence, primary screen (AID 1645843;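 active = z-score of at least 1.8 in each of two replicates, scored against plate mean and spread of sample wells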;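 note: positive z means more ATP and so rescue of galactose-driven cybrid death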); settings: complex I mutant cybrid cells, 72 h, stronger effect = higher value
[20] = P. berghei load reduction in hepatocytes – cell-based, HepG2, luciferase luminescence, HepG2 viability, primary screen (AID 624349; in the data active = parasite load remaining mostly below about 12%, no sharp cut-off; inactive = mostly above about 10%;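 note: 100% = mean of DMSO negative control wells on the same plate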); settings: P. berghei liver stage in HepG2, luciferase luminescence, concentration not given here; parasite load remaining: stronger effect = lower value; viability: measured here: HepG2 viability without parasites
[21] = measured here: epithelial PC-3E GFP cell survival
[22] = measured here: mesenchymal TEM4-18 mCherry cell survival
[23] = measured here: relative caspase fold change +Dox/-Dox
[24] = measured here: total cells with miR-34 induction, stronger effect = lower value
[25] = measured here: total cells without miR-34 induction

Sequence of Mitogen-activated protein kinase 7 (Homo sapiens) (Q13164 whole entry, looked up, the tested form may be a part): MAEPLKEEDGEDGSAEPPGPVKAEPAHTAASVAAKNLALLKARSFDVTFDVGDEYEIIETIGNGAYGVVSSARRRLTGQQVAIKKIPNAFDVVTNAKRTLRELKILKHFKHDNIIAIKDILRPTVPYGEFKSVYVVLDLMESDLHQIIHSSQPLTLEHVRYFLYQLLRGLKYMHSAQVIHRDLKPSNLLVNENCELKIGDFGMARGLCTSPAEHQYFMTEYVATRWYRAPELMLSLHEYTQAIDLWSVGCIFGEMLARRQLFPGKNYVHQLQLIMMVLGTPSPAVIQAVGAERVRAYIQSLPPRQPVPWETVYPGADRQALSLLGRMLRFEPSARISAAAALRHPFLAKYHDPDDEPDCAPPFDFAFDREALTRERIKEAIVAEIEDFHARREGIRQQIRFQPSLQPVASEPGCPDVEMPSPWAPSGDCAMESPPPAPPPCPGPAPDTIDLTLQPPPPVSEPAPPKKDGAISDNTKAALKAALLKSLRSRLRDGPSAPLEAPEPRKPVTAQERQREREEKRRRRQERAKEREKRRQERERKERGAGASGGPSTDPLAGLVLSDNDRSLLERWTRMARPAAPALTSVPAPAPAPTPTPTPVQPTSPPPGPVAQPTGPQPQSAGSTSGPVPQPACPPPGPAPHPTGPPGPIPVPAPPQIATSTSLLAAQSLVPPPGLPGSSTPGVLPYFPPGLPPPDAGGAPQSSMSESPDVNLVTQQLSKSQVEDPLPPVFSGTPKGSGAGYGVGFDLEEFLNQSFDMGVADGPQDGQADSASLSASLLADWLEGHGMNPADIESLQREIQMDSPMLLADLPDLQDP
Sequence of 6-phosphogluconate dehydrogenase, decarboxylating (Homo sapiens) (P52209 whole entry, looked up): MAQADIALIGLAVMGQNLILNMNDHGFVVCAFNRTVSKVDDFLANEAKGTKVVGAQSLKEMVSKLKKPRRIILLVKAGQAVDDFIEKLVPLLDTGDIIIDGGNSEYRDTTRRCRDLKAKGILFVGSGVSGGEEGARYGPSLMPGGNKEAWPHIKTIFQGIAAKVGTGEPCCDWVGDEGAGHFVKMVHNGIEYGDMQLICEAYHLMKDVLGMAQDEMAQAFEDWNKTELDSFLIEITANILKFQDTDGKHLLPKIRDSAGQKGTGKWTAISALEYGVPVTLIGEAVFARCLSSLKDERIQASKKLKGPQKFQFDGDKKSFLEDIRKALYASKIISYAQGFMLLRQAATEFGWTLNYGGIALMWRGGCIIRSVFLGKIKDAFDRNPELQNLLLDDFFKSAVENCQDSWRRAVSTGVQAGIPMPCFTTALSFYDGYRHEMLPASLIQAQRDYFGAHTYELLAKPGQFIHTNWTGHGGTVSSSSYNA
Sequence of NAD(+) hydrolase SARM1 (Homo sapiens) (Q6SZW1 whole entry, looked up, the tested form may be a part): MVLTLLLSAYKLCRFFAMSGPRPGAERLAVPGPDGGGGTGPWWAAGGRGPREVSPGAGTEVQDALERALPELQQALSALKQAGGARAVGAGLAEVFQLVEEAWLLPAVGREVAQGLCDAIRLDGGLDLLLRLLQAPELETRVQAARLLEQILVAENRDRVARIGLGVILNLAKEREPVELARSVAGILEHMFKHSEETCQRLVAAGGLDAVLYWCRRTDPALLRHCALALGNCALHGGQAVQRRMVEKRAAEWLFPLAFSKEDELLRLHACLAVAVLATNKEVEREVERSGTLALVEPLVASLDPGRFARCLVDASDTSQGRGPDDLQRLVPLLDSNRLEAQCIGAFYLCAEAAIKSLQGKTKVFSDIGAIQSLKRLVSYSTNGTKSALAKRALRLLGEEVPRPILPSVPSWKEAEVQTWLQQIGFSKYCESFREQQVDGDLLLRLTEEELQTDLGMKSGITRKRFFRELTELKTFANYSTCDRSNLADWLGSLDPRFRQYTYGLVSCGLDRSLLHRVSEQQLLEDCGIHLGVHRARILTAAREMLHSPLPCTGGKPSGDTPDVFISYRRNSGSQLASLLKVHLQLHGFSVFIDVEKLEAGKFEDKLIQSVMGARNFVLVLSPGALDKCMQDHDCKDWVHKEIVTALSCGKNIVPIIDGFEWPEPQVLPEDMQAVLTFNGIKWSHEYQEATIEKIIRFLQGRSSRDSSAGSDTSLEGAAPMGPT

## COc1ccc(Cc2nccc3cc(OC)c(OC)cc23)cc1OC
[1]
  score: 1.48
[2]
  cytochrome c release ratio: 1.07
[3]
  inhibition of aggregation: 46.4%
[4]; at 10 µM
  nuclear beta-catenin stimulation: 1.4% (inactive)
[4]; stimulation, at 2 µM
  nuclear beta-catenin stimulation: -0.3%
[5]
  insulin secretion stimulation: -2.5% (inactive)
[6]
  viability decrease: 54.7% (active)
[7]
  tube area decrease: 59.3% (active)
[8]
  GLP1 secretion stimulation: 2.3% (inactive)
[9]
  inhibition of viability: 39.8% (inactive)
[10]
  viability decrease (inhibition): 112% (active)
[11]
  viability decrease (inhibition): 14.5% (inactive)
[12]
  inhibition: -8.16% (inactive)
[13]
  red/green cell ratio (normalised): 0.84 (inactive)
[13]; [21]
  normalised cell number: 1
[13]; [22]
  normalised cell number: 0.83
[14]
  activity remaining: 114% (inactive)
[15]; stronger effect = lower value
  fold change: 1.24 (inactive) and 0.81 (inactive) and 0.838 (inactive)
[15]; [23]
  fold change: 0.505 and 1.57 and 3.09
[15]; [24]
  cell count: 7270 and 6810 and 7780
[15]; [25]
  cell count: 5860 and 8410 and 9280
[16]; MELAS cybrid survival, CellTiter-Glo 48 h, stronger effect = higher value
  z-score: 0.889 (inactive)
[16]; Rieske KO mouse fibroblast survival, CellTiter-Glo 72 h
  z-score: 0.124
[17]
  remaining NAD: 10 nM (inactive)
[18]
  luciferase signal: 24 AU (inactive)
[19]
  z-score: -1.28 (inactive)

## CCNc1nc(Cl)nc(NCC)n1
[4]; at 10 µM
  nuclear beta-catenin stimulation: 0.8% (inactive)
[4]; stimulation, at 2 µM
  nuclear beta-catenin stimulation: 2.2%
[5]
  insulin secretion stimulation: -1.4% (inactive)
[6]
  viability decrease: -15.2% (inactive)
[7]
  tube area decrease: 8.9% (inactive)
[8]
  GLP1 secretion stimulation: 1.7% (inactive)
[9]
  inhibition of viability: 3.93% (inactive)
[10]
  viability decrease (inhibition): -14.9% (inactive)
[11]
  viability decrease (inhibition): -16.6% (inactive)
[12]
  inhibition: 4.55% (inactive)
[14]
  activity remaining: 94.3% (inactive)
[18]
  luciferase signal: 52 AU (inactive)

## O=C1c2ccccc2C(=O)c2ccccc21
[20]
  parasite load remaining: 115% (inactive)
  viability: 67.1%
[4]; at 10 µM
  nuclear beta-catenin stimulation: 1.3% (inactive)
[4]; stimulation, at 2 µM
  nuclear beta-catenin stimulation: 0.4%
[5]
  insulin secretion stimulation: -1.4% (inactive)
[6]
  viability decrease: 2.3% (inactive)
[7]
  tube area decrease: 6.7% (inactive)
[8]
  GLP1 secretion stimulation: 1.9% (inactive)
[9]
  inhibition of viability: -45% (inactive)
[10]
  viability decrease (inhibition): 31.6% (inactive)
[11]
  viability decrease (inhibition): 4.05% (inactive)
[12]
  inhibition: -2.54% (inactive)
[13]
  red/green cell ratio (normalised): 0.79 (inactive)
[13]; [21]
  normalised cell number: 1.17
[13]; [22]
  normalised cell number: 0.92
[14]
  activity remaining: 119% (inactive)
[18]
  luciferase signal: 100 AU (inactive)

## COc1c2c(cc3c1OCO3)CCN(C)C2
[20]
  parasite load remaining: 101% (inactive) and 78.2% (inactive)
  viability: 102% and 69.9%
[4]; at 10 µM
  nuclear beta-catenin stimulation: 0.2% (inactive)
[4]; stimulation, at 2 µM
  nuclear beta-catenin stimulation: 1.3%
[5]
  insulin secretion stimulation: -1.1% (inactive)
[6]
  viability decrease: 5% (inactive)
[7]
  tube area decrease: 4.7% (inactive)
[8]
  GLP1 secretion stimulation: -0.1% (inactive)
[9]
  inhibition of viability: -4.7% (inactive)
[10]
  viability decrease (inhibition): 36.7% (inactive)
[11]
  viability decrease (inhibition): 4.85% (inactive)
[12]
  inhibition: 1.73% (inactive)
[14]
  activity remaining: 120% (inactive)
[15]; stronger effect = lower value
  fold change: 0.866 (inactive)
[15]; [23]
  fold change: 1.09
[15]; [24]
  cell count: 9520
[15]; [25]
  cell count: 11000

## COP(=S)(OC)Oc1ccc(SC)c(C)c1
[4]; at 10 µM
  nuclear beta-catenin stimulation: 1.4% (inactive)
[4]; stimulation, at 2 µM
  nuclear beta-catenin stimulation: 1.3%
[5]
  insulin secretion stimulation: -2.2% (inactive)
[6]
  viability decrease: 16.1% (inactive)
[7]
  tube area decrease: 13.4% (inactive)
[8]
  GLP1 secretion stimulation: -0.1% (inactive)
[9]
  inhibition of viability: -20.4% (inactive)
[10]
  viability decrease (inhibition): 89.6% (active)
[11]
  viability decrease (inhibition): 8.15% (inactive)
[12]
  inhibition: 9.75% (inactive)
[13]
  red/green cell ratio (normalised): 0.97 (inactive)
[13]; [21]
  normalised cell number: 1.03
[13]; [22]
  normalised cell number: 1
[14]
  activity remaining: 92.7% (inactive)
[15]; stronger effect = lower value
  fold change: 0.917 (inactive)
[15]; [23]
  fold change: 0.928
[15]; [24]
  cell count: 9260
[15]; [25]
  cell count: 10100

Reference: PubChem BioAssay
